Laboratory results: the supplement of paper PMC9023506
Structures can show the parent of a compound that is named as a salt.

Test system: Danio rerio larvae (5 dpf)
Assay: optomotor response to red moving lines, difference vs DMSO (percentage points (treated minus DMSO)); higher = more of the behaviour than the DMSO vehicle control
Settings: 10 µM; exposure time: 3 h pre-incubation + 3 h imaging
Procedure: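 5-dpf wild-type zebrafish larvae were imaged in 96-well plates. They were treated with 190 Tocris FDA-approved drugs at 10 µM (1 µl/ml DMSO) for 3 h before and 3 h during imaging at 28.5 °C, 48 larvae per drug. Automated image analysis gave % time moving and optomotor responses. Values are drug group mean minus DMSO vehicle mean (n=844), in percentage points, for 10 behaviours.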

SMILES | optomotor response to red moving lines
O=c1[nH]c2ccccc2n1C1CCN(CCCC(c2ccc(F)cc2)c2ccc(F)cc2)CC1 [Pimozide] | -0.227
COc1ccc(C(CN(C)C)C2(O)CCCCC2)cc1 (stereo unspecified) [Venlafaxine hydrochloride] | 18.8
CC[C@@H](C(N)=O)N1CCCC1=O [Levetiracetam] | 0.251
CCN(C)C(=O)Oc1cccc([C@H](C)N(C)C)c1 [Rivastigmine tartrate] | -8.95
CC(C)C[C@H]1C(=O)N2CCC[C@H]2[C@]2(O)O[C@](NC(=O)[C@@H]3C=C4c5cccc6[nH]c(Br)c(c56)C[C@H]4N(C)C3)(C(C)C)C(=O)N12 [Bromocriptine mesylate] | -29
COc1cc2c(cc1OC)C1CC(=O)C(CC(C)C)CN1CC2 (stereo unspecified) [Tetrabenazine] | -1.77
CC(O)(CS(=O)(=O)c1ccc(F)cc1)C(=O)Nc1ccc(C#N)c(C(F)(F)F)c1 (stereo unspecified) [Bicalutamide] | -10.4
CN1C[C@H](C(=O)N[C@]2(C)O[C@@]3(O)[C@@H]4CCCN4C(=O)[C@H](Cc4ccccc4)N3C2=O)C[C@@H]2c3cccc4[nH]cc(c34)C[C@H]21 [Dihydroergotamine mesylate] | 11.5
C=CCN1C[C@H](C(=O)N(CCCN(C)C)C(=O)NCC)C[C@@H]2c3cccc4[nH]cc(c34)C[C@H]21 [Cabergoline] | -3.05
N[C@@H]1C[C@H]1c1ccccc1 [Tranylcypromine hydrochloride] | 12.9
C=C1C[C@@H]2[C@H](CC[C@]3(C)C(=O)CC[C@@H]23)[C@@]2(C)C=CC(=O)C=C12 [Exemestane] | 6.78
